Inconclusive results are not listed. Unmarked numbers belong to inactive results. Calls of active or inactive are those of the source. Calls follow the shape of the dose curve; as a rule, active = well fitted inhibition curve with a large enough effect; inconclusive = small, poorly fitted or top-dose-only effect; inactive = flat fitted curve, though single readings scatter.
biological target: Lysine-specific demethylase 5B (Homo sapiens) (UniProt Q9UGL1); assay: Optimization screen for KDM5B Histone Demethylases FDH coupled qHTS against the LOPAC library (AID 1347166); details: KDM5B demethylation, FDH-coupled NADH fluorescence (FDH is formaldehyde dehydrogenase); at 57.5 µM (top of the series); also: 0% is about no effect
How it was run: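 KDM5BDeltaAP (200nM final) preincubated 10 min with compound, then 12.5uM H3K4Me3, 25uM a-ketoglutarate, ascorbate, Fe(II), NAD+ and FDH added; 50mM HEPES pH 7.5, 0.01% Tween-20. NADH fluorescence (340/450 nm) change over 30 min, room temperature.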

Sequence of Lysine-specific demethylase 5B (Homo sapiens) (Q9UGL1 whole entry, looked up): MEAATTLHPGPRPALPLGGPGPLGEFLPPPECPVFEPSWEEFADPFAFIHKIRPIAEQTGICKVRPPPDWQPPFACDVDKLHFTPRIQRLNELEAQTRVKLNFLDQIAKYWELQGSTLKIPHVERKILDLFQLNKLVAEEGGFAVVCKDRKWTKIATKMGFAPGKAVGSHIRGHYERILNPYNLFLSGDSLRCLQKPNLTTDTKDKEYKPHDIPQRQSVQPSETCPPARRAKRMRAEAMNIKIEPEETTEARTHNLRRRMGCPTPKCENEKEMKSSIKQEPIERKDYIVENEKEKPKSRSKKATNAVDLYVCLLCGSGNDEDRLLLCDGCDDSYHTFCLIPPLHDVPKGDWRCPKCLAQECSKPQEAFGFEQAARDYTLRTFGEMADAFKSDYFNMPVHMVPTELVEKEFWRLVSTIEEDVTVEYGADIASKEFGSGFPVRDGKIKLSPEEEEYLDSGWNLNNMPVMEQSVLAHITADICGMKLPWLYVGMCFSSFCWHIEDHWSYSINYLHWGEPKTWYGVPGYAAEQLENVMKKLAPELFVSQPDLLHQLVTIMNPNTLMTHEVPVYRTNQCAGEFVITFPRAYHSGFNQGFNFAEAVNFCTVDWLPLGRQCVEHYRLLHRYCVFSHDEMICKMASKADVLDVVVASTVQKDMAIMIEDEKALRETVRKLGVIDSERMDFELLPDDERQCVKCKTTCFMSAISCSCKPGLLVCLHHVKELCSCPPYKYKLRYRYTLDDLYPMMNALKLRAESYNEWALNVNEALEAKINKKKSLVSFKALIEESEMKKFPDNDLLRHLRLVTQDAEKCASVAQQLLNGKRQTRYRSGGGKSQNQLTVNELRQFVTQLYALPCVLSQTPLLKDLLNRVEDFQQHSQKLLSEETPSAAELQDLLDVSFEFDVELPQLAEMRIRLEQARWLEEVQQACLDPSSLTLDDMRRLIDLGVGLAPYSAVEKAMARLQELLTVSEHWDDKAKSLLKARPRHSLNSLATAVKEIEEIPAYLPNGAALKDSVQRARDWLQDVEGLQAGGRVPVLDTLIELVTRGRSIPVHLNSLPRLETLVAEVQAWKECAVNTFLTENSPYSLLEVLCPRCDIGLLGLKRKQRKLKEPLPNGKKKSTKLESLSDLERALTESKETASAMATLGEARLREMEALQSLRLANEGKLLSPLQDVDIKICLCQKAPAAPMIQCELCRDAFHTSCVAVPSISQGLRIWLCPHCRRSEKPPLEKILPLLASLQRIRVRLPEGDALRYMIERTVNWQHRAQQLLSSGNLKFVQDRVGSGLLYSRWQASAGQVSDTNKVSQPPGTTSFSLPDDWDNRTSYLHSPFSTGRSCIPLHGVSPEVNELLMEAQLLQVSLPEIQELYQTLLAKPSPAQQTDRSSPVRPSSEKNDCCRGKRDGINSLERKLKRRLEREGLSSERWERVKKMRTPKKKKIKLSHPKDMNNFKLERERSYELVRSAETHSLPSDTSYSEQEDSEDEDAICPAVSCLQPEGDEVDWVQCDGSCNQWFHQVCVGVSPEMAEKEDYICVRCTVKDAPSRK

| SMILES | activity, negative = inhibition |
| --- | --- |
| O=c1cc(-c2ccccc2F)[nH]c2cc3c(cc12)OCO3 | -604% (active) |
| O=C(O)C1CCCNC1 (stereo not given) | -0.313% |
| N#CC(C#N)=C(N)/C(C#N)=C/c1ccc(O)cc1 | -9.24% |
| Cc1ccc2c(c1)C(N1CCN(C)CC1)=Nc1cccnc1N2 | -6.11% |
| [Li+] | -3.55% |
| NCC(O)(CS(=O)(=O)O)c1ccc(Cl)cc1 (stereo not given) | -2.36% |
| Oc1ccc(/C=C/c2ccc(/C=C/c3ccc(O)cc3)c(Br)c2)cc1 | 662% |
| CO/N=C(\C(=O)N[C@@H]1C(=O)N2C(C(=O)O)=C(CSc3nc(=O)c(O)nn3C)CSC12)c1csc(N)n1 (stereo not given in full) | -14.3% |
| COc1ccc(CCn2nnnc2C2(c3ccc(C)cc3)CC2)cc1 | -4.62% |
| Cc1cccc(C)c1OCC(N)C(C)C (stereo not given) | -17.4% |
| COC(=O)C(N)Cc1ccc(Cl)cc1 (stereo not given) | -3.16% |
| CC(=O)/C(C)=N/O | -0.876% |
| CCCCOC(=O)NS(=O)(=O)c1sc(CC(C)C)cc1-c1ccc(Cn2c(CC)nc3c(C)cc(C)nc32)cc1 | -19.3% |
| COc1cccc(OC)c1OCCNCC1CSc2ccccc2O1 (stereo not given) | -14.1% |
| O=C1C2C=CC=CC2=NC(=S)N1CCN1CCC(=C(c2ccc(F)cc2)c2ccc(F)cc2)CC1 (stereo not given) | -6.14% |
| NC1CONC1=O (stereo not given) | -3.54% |
| CC1CCN=C(N)S1 (stereo not given) | -2.36% |
| COc1cc(C(O)CO)ccc1O (stereo not given) | -5.15% |
| C[N+](C)(C)CC=O | -0.629% |
| CCCCCCCCCC[Si](C)(C)CCC(=O)NC(Cc1ccc(C)cc1)c1ccccc1 (stereo not given) | -3.59% |

| SMILES | activity, negative = inhibition |
| --- | --- |
| Nc1nc2c(nc(Br)n2C2OC3COP(=O)(O)O[C@@H]3C2O)c(=O)[nH]1 (stereo not given in full) | -2.81% |
| CN(C)S(=O)(=O)c1ccc2c(c1)/C(=C/c1cc3c([nH]1)CCCC3)C(=O)N2 | -8.97% |
| C=CC1(C)CC(=O)C2(O)C(C)(O1)C(OC(C)=O)C(O)C1C(C)(C)CCC(O)C12C (stereo not given) | -2.72% |
| CCCCCCCCCCCCCCSCC(=O)O | -24.4% |
| O=C1OC(=O)C2C3CCC(O3)C12 (stereo not given) | 3.88% |
| O=c1[nH]c2cc(Cl)ccc2c(O)c1-c1ccc(Oc2ccccc2)cc1 | -28.1% |
| CCOC(=O)C12CC1/C(=N/O)c1ccccc1O2 (stereo not given) | -9.53% |
| CC(=O)SC1CC2=CC(=O)CC[C@]2(C)C2CC[C@@]3(C)C(CC[C@@]34CCC(=O)O4)C12 (stereo not given in full) | 0.621% |
| Cc1ccc([N+](=O)[O-])cc1S(=O)(=O)N(C)C | -0.674% |
| NC(Cc1cccc(-c2ccccc2CP(=O)(O)O)c1)C(=O)O (stereo not given) | -9.93% |
| Cc1nc(N=Nc2ccc(C(=O)O)cc2)c(COP(=O)(O)O)c(C=O)c1O | -12.4% |
| OC[C@H]1O[C@@H](n2cnc3cncnc32)[C@H](O)[C@@H]1O | -2.2% |
| NC1CCN(O)C1=O (stereo not given) | -8.73% |
| C=C(C)C1CC=C(C(=O)O)CC1 (stereo not given) | 1.54% |
| CN(CC[C@@H](Oc1ccc(C(F)(F)F)cc1)c1ccccc1)CC(=O)O | -7.4% |
| CC(=O)O[C@H]1Cc2ccccc2N(C(N)=O)c2ccccc21 | -5.85% |
| OCC1NCC(O)C(O)C1O (stereo not given) | -3.55% |
| Cn1ccnc1 | -0.951% |
| NOCC(=O)O | -4.09% |
| N[C@H]1CONC1=O | -4.96% |

Reference: PubChem BioAssay (NCATS)
